According to PubChem BioAssay:
Activity calls are given as the source filed them. Rule as the data show it: active = fold change permeability below about 0.7 or above about 1.3; inactive = in between.

Assay: compounds altering in vitro BBB leakiness – cell-based, FITC-avidin fluorescence, HTS, primary screen (AID 1963498); also: test concentration not given here
Settings: brain endothelial barrier, actives lie on both sides

Row | SMILES | fold change permeability
1 | O=C(NCc1ccc(F)cc1)C1CCN(S(=O)(=O)c2cc(Cl)cc(Cl)c2)CC1 | 1.5 (active)
2 | CN1C2CCC1CC(OC(=O)C(O)c1ccccc1)C2 (centres undefined) | 1.1 (inactive)
3 | Clc1cccc(Cl)c1CSc1nnc(-c2cnccn2)s1 | 1.2 (inactive)
4 | Clc1ccccc1C(c1ccccc1)(c1ccccc1)n1ccnc1 | 1.2 (inactive)
5 | CCCCCN(CCCOC)C(=O)C(CCC(=O)O)NC(=O)c1ccc(Cl)c(Cl)c1 (centres undefined) | 1 (inactive)
6 | CC[C@@]1(O)C(=O)OCc2c1cc1n(c2=O)Cc2cc3c(CN(C)C)c(O)ccc3nc2-1 | 1 (inactive)
7 | CCSC(=N)N | 1.1 (inactive)
8 | O=c1cc(-c2ccc(O)cc2)oc2cc(O)cc(O)c12 | 1.2 (inactive)
9 | C[C@H](Cc1ccc(O)c(O)c1)[C@@H](C)Cc1ccc(O)c(O)c1 | 1 (inactive)
10 | Nc1nc(-c2ccccc2)c(Br)c(=O)[nH]1 | 1.7 (active)
11 | Cc1cc2c(s1)Nc1ccccc1N=C2N1CCN(C)CC1 | 0.7 (active)
12 | Nc1ncnc2c1ncn2[C@@H]1O[C@H](COP(=O)(O)OP(=O)(O)OP(=O)(O)OP(=O)(O)OC[C@@H]2O[C@H](n3cnc4c(N)ncnc43)C(O)[C@@H]2O)[C@H](O)C1O (some centres undefined) | 1 (inactive)
13 | N[C@H](C(=O)O)[C@H](Cc1ccccc1)C(=O)O | 1.2 (inactive)
14 | COc1cc(/C=C(\C#N)C(=O)Nc2nnc(C(F)(F)F)s2)ccc1OCc1ccc(C(F)(F)F)cc1C(F)(F)F | 1.5 (active)
15 | NS(=O)(=O)C#Cc1ccccc1 | 1.8 (active)
16 | O=C(CCCN1CCC(O)(c2cccc(C(F)(F)F)c2)CC1)c1ccc(F)cc1 | 1.6 (active)
17 | NCCS(=O)(=O)O | 0.8 (inactive)
18 | CSc1ccccc1N1CCN(CCCCCC(=O)NC2CCCc3ccccc32)CC1 (centres undefined) | 1.3 (active)
19 | Cn1cc(C(=O)OCC2CCN(CCNS(C)(=O)=O)CC2)c2ccccc21 | 1 (inactive)
20 | CC(C)C[C@H](C(=O)O)c1cc(-c2ccc(C(F)(F)F)cc2)cc(-c2ccc(C(F)(F)F)cc2)c1 | 0.9 (inactive)
21 | CN(C)CCC=C1c2ccccc2C=Cc2ccccc21 | 1.1 (inactive)
22 | Cc1cc(N2C[C@@H](C)N[C@@H](C)C2)ncc1-c1ccc(-c2nc3c(ccn3C)c(=O)[nH]2)cc1 | 1.3 (active)
23 | CCN1CCCC1CNC(=O)c1cc(S(N)(=O)=O)ccc1OC (centres undefined) | 0.7 (active)
24 | NC(=O)c1cnccn1 | 0.9 (inactive)
